We go through 37 compounds from PubChem BioAssay (NCATS).

SMILES strings stand for the structures. “And” between values parts separate entries of the source, which are not always exact repeats. Equal values may be shown once. Inconclusive results are not listed. Entries that show only a call come without a potency. The source made the active and inactive calls. Calls come from the whole dose curve.

The first test can be described thus: Cytotoxicity counterscreen for inhibitors of SARS-CoV-2 cell entry (AID 1645845). Note: nearly all actives have a fitted effect of over 50% in size. The conditions noted are these: cell viability (SARS-CoV-2 entry assay cells); series mostly up to 57.1 µM; activity change, negative = cytotoxicity: at the top concentration. The procedure, abridged:
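Expi293F/hACE2 cells seeded overnight; cpd pin-transferred in DMSO, 1 h preincubation, + media, 48 h 37 C 5% CO2; ATPLite 1step luminescence; normalized to cells and no cells.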
(Counterscreens check selectivity or assay interference.)
With `CC(C(=O)O)c1cccc(C(=O)c2ccccc2)c1` (stereo unspecified), the Potency result is “inactive”. Take `Oc1ccc(C2CNCCc3c2cc(O)c(O)c3Cl)cc1` (stereo unspecified): the Potency entry is “inactive”. With `CC(C)(C)NC(=O)[C@H]1CC[C@H]2[C@@H]3CC[C@H]4NC(=O)C=C[C@]4(C)[C@H]3CC[C@]12C`, the Potency result was “inactive”. As for `CC1Cc2ccccc2N1NC(=O)c1ccc(Cl)c(S(N)(=O)=O)c1` (stereo unspecified), the Potency entry was “inactive”. On the same count and under the same terms, for `Cc1cnc(C(=O)NCCc2ccc(S(=O)(=O)NC(=O)NC3CCCCC3)cc2)cn1` the value was “inactive”.

Turning to `NC(=O)NO`, the Potency entry is “inactive”.

A further test is described as follows: Primary qHTS to identify inhibitors of SARS-CoV-2 cell entry (AID 1645846). Note: nearly all actives have a fitted effect of over 45% in size. Particulars: SARS-CoV-2 pseudovirus cell entry assay, luminescence; activity change, negative = inhibition: at 57.1 µM (top of the series) unless noted; series mostly up to 57.1 µM. The procedure, abridged: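 Using luciferase-reporting pseudoviruses carrying Wuhan-Hu-1 spike, the screen tracks entry into stably ACE2-expressing cells over 48 hr. Activity is expressed relative to spike particles versus particles lacking any fusion protein.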
`CCCN(CCC)S(=O)(=O)c1ccc(C(=O)O)cc1`: the activity change, negative = inhibition was -14.9%. Regarding `C[C@@H](O)[C@H]1C(=O)N2C(C(=O)O)=C(S[C@@H]3CN[C@H](C(=O)N(C)C)C3)[C@H](C)[C@H]12`, the result was inactive and the activity change, negative = inhibition is -22.9%. For the compound `O=P(O)(O)C(O)(Cc1cccnc1)P(=O)(O)O`, the activity change, negative = inhibition was 4.27% and -14.8%. On the same count and under the same terms, for `CC(C)NC[C@@H](O)COc1ccc(CC(N)=O)cc1` the value was -29.4%. For `O=C1NC(=O)C(c2ccccc2)(c2ccccc2)N1`, the result was inactive. `c1cnc2cc3c(cc2n1)C1CNCC3C1`: the activity change, negative = inhibition is -6.05% and -6%. Turning to `CC1(C)S[C@@H]2[C@H](NC(=O)C(C(=O)O)c3ccccc3)C(=O)N2[C@H]1C(=O)O` (stereo partly specified), the outcome was inactive. `CC(C)(C)NC(=O)[C@@H]1CN(Cc2cccnc2)CCN1C[C@@H](O)C[C@@H](Cc1ccccc1)C(=O)N[C@H]1c2ccccc2C[C@H]1O`: the activity change, negative = inhibition stood at 4.24%. Consider `CCCN[C@H]1CCc2nc(N)sc2C1`, for which the outcome was inactive and the activity change, negative = inhibition is -3.81%. As to `CC(=O)CCCCn1c(=O)c2c(ncn2C)n(C)c1=O`, the compound was called inactive. For the compound `CC(C)NCC(O)c1ccc(O)c(O)c1` (stereo unspecified), the compound was called inactive and the activity change, negative = inhibition is -10.8%. The corresponding values for `COC(=O)[C@@H]1CC2=CC(=O)CC[C@]2(C)[C@@]23O[C@@H]2C[C@@]2(C)[C@@H](CC[C@@]24CCC(=O)O4)[C@H]13` are “inactive” and -17.3%.

As to `CC(S)C(=O)NCC(=O)O` (stereo unspecified), the call was inactive and the activity change, negative = inhibition is -22.2%. Take `CCCCCOC(=O)Nc1nc(=O)n([C@@H]2O[C@H](C)[C@@H](O)[C@H]2O)cc1F`: the Potency entry was “inactive”. `CCn1cc(C(=O)O)c(=O)c2cc(F)c(N3CCNCC3)cc21`: the compound was classed as inactive and the activity change, negative = inhibition was -15.8%.

`C=C(c1ccc(C(=O)O)cc1)c1cc2c(cc1C)C(C)(C)CCC2(C)C`: the compound was called inactive and the activity change, negative = inhibition is -6.82%. For `CCOC(=O)c1ncn2c1CN(C)C(=O)c1cc(F)ccc1-2` the same measures were “inactive” and -12.9%. Take `CCC1(c2ccccc2)C(=O)NCNC1=O`: the result was inactive and the activity change, negative = inhibition was -9.71%. As to `O=C(O)CCNC(=O)c1ccc(N=Nc2ccc(O)c(C(=O)O)c2)cc1`, the Potency result is “inactive”.

On to `NC(=O)OCC(COC(N)=O)c1ccccc1`, for which the result was inactive and the activity change, negative = inhibition is -1.23%. As for `NS(=O)(=O)c1cc2c(cc1C(F)(F)F)NCNS2(=O)=O`, the compound was called inactive. Turning to `Cc1ccccc1N1C(=O)c2cc(S(N)(=O)=O)c(Cl)cc2NC1C` (stereo unspecified), the call was inactive and the activity change, negative = inhibition was -97.4%. As for `O=C(C1CCCCC1)N1CC(=O)N2CCc3ccccc3C2C1` (stereo unspecified), the Potency result was “inactive”.

For `C[C@](N)(Cc1ccc(O)c(O)c1)C(=O)O`, the outcome was inactive and the activity change, negative = inhibition is -1.67%. Regarding `CC[C@@]1(c2ccccc2)NC(=O)N(C)C1=O`, the activity change, negative = inhibition is -24.8%. On to `CS(=O)(=O)OCCCCOS(C)(=O)=O`, for which the result was inactive and the activity change, negative = inhibition was -16.9%.

Regarding `Cc1ccc(C)c(OCCCC(C)(C)C(=O)O)c1`, the compound was classed as inactive and the activity change, negative = inhibition was -8.37%. For `CCCc1nc2c(C)cc(-c3nc4ccccc4n3C)cc2n1Cc1ccc(-c2ccccc2C(=O)O)cc1` the same measures were “inactive” and -3.28%. For `O=C(NCCN1CCOCC1)c1ccc(Cl)cc1`, the outcome was inactive.

With `Cc1cc(C)cc(OCC2CNC(=O)O2)c1` (stereo unspecified), the call was inactive. With `CCCCN1C[C@H](O)[C@@H](O)[C@H](O)[C@H]1CO`, the activity change, negative = inhibition is -1.04%.

With `CC(C(=O)O)c1cccc(C(=O)c2ccccc2)c1` (stereo unspecified), the result was inactive and the activity change, negative = inhibition was -2.03%. As to `Oc1ccc(C2CNCCc3c2cc(O)c(O)c3Cl)cc1` (stereo unspecified), the Potency entry was “inactive”. On to `CC(C)(C)NC(=O)[C@H]1CC[C@H]2[C@@H]3CC[C@H]4NC(=O)C=C[C@]4(C)[C@H]3CC[C@]12C`, for which the Potency result was “inactive”. With `CC1Cc2ccccc2N1NC(=O)c1ccc(Cl)c(S(N)(=O)=O)c1` (stereo unspecified), the compound was called inactive and the activity change, negative = inhibition worked out at 3.64%.

As to `Cc1cnc(C(=O)NCCc2ccc(S(=O)(=O)NC(=O)NC3CCCCC3)cc2)cn1`, the activity change, negative = inhibition came out at 3.67%. `NC(=O)NO`: the compound was called inactive and the activity change, negative = inhibition was -10.4%.
